From PubChem BioAssay (NCATS)
A number with no mark means an inactive call. Records with an inconclusive call do not appear. Where a call stands in place of a potency, no number is given. Calls of active or inactive are those of the source. Calls come from the whole dose curve; as a rule, active = well fitted curve in the direction sought with a large enough effect; inconclusive = small, poorly fitted or top-dose-only effect, or another doubt; inactive = no such curve, though single readings can be large; an effect the other way counts as inactive or inconclusive.

Key:
[1] = Cell Viability - H-4-II-E (AID 543); note: nearly all actives have a fitted effect of over 35% in size; note: potency is the fitted concentration of half-maximal effect
Method in brief: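 Rat hepatoma H-4-II-E cells (1500/well) were plated, incubated 5 hr at 37 °C, then exposed to compounds for 40 hr at 37 °C. Cellular ATP was read by CellTiter-Glo luminescence; AC50 came from Hill-equation fits of concentration-response data.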

[2] = Cell Viability - SH-SY5Y (AID 544); conditions: SH-SY5Y neuroblastoma cell viability; viability change, negative = cytotoxic: at 92.2 µM (top of the series); note: nearly all actives have a fitted effect of over 55% in size; note: potency is the fitted concentration of half-maximal effect
Method in brief: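 Human neuroblastoma SH-SY5Y cells (1500/well) in complete medium were exposed to compounds for 40 hr at 37 °C; intracellular ATP was then quantified by CellTiter-Glo luminescence after 20 min at room temperature. AC50 came from Hill-equation concentration-response fits.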

[3] = Cell Viability - Renal Proximal Tubule (AID 545); note: nearly all actives have a fitted effect of over 40% in size; note: potency is the fitted concentration of half-maximal effect
Method in brief: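 Primary rat renal proximal tubule cells (1000/well) were treated with compounds for 40 hr at 37 °C in complete medium. Intracellular ATP was measured by CellTiter-Glo luminescence, and AC50 values came from Hill-equation fits of concentration-response data.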

[4] = Cell Viability - Mesenchymal (AID 546);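 note: cells exposed to compound for 40 hours before reading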; note: potency is the fitted concentration of half-maximal effect
Method in brief: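 AC50 values reflect the drop in intracellular ATP in a human kidney mesenchymal line derived from normal glomeruli. Treatment lasts 40 hr at 37 °C in complete medium, and the signal comes from CellTiter-Glo luminescence.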

[5] = Cellular Toxicity (caspase-3) HepG2 (AID 654); note: potency is the fitted concentration of half-maximal effect;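 for caspase-3 activation: cells exposed to compound for 16 hours before reading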
Method in brief: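 HepG2 cells (1500/well) in complete medium were treated with compounds for 16 hr at 37 °C. Caspase-3/7 activity was then read as luminescence from peptide-aminoluciferin cleavage. AC50 came from Hill fits, normalized to DMSO and 100 uM tamoxifen.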

[6] = Cellular Toxicity (caspase-3) HUV-EC-C (AID 656)
Method in brief: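 HUV-EC-C endothelial cells, 1000/well, were pre-incubated 5 hr at 37°C, then exposed to compounds for 16 hr at 37°C. Caspase-Glo 3/7 luminescence was read after 20 min at room temperature. AC50 came from Hill fits, normalized to DMSO and 100 uM tamoxifen.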

[7] = Cellular Toxicity (caspase-3) SHSY5Y (AID 657)
Method in brief: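 SH-SY5Y human neuroblastoma cells (1500/well) were treated with compounds for 16 h at 37 °C, then Caspase-Glo 3/7 luminescence was read after 1 h at room temperature. Data normalized to DMSO and 10 uM staurosporine; AC50 from Hill fits.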

[8] = Cellular Toxicity (caspase-3) MRC-5 (AID 659)
Method in brief: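 Concentration-dependent caspase 3/7 activation is measured in human normal lung fibroblasts (MRC-5) following 16-hour treatment. AC50 values come from standard Hill-equation modeling of luminescence normalized to DMSO and 10 uM staurosporine.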

[9] = Cellular Toxicity (caspase-3) BJ (AID 658)
Method in brief: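 Readout: Caspase-Glo 3/7 luminescence increase in BJ cells after 16 hr treatment at 37 °C. Staurosporine and tamoxifen served as positive controls; AC50 values came from Hill modelling of data normalized to DMSO and 10 uM staurosporine.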

[10] = Cellular Toxicity (caspase-3) Jurkat (AID 655); conditions: Jurkat caspase-3 activation, luminescence; caspase-3 activation: at 92.2 µM (top of the series), DMSO = 0%, tamoxifen = 100%;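 note: cells exposed to compound for 16 h at 37 °C before reading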
Method in brief: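 Jurkat cells (5000/well) in complete medium were treated with compounds for 16 hr at 37 °C, then Caspase-Glo 3/7 luminescence was read after 20 min at room temperature. Data normalized to DMSO (basal) and 100 uM tamoxifen (100%); AC50 from Hill fit.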

Row | SMILES | Potency [1] | Potency [2] | Potency [3] | Potency [4] | Potency [5] | outcome [6] | outcome [7] | outcome [8] | outcome [9] | caspase-3 activation [10] [%]
1 | C[C@@H]1CC2(OC3C[C@@]4(C)C5=CC[C@H]6C(C)(C)C(O[C@@H]7OC[C@@H](O)[C@H](O)[C@H]7O)CC[C@@]67C[C@@]57CC[C@]4(C)C31)OC(O)C1(C)OC21 (some centres not stated) | inactive | inactive | inactive | inactive | inactive | inactive | inactive | inactive | – | –
2 | c1ccc2n[nH]nc2c1 | inactive | inactive | inactive | inactive | inactive | inactive | inactive | inactive | inactive | –
3 | C=C(C)C(=O)OCC(C)O (configuration not stated) | inactive | inactive | inactive | inactive | inactive | – | – | inactive | inactive | 1.29
4 | COc1cccc(N)c1 | inactive | inactive | inactive | inactive | inactive | inactive | inactive | inactive | inactive | –
5 | [O-]/[N+](=N\O)c1ccccc1 | inactive | inactive | inactive | inactive | inactive | inactive | inactive | inactive | inactive | –
6 | c1ccc2c(c1)ccc1ncccc12 | inactive | inactive | inactive | inactive | inactive | inactive | inactive | inactive | inactive | –
7 | Oc1cccc(Nc2ccccc2)c1 | inactive | inactive | inactive | inactive | inactive | – | inactive | inactive | inactive | 2.02
8 | Cc1ccc2ncccc2c1 | inactive | inactive | inactive | inactive | inactive | – | inactive | inactive | inactive | 0.555
9 | CCNc1ccccc1 | inactive | inactive | inactive | inactive | inactive | inactive | inactive | inactive | inactive | –
10 | Nc1cc(Cl)c([N+](=O)[O-])cc1O | inactive | inactive | inactive | inactive | inactive | – | inactive | inactive | inactive | 1.7
11 | c1ccc(Nc2ccccc2)cc1 | inactive | inactive | inactive | inactive | inactive | – | inactive | inactive | inactive | 1.36
12 | CC=C(Cl)Cl | inactive | inactive | inactive | inactive | inactive | inactive | inactive | inactive | inactive | –
13 | COc1ccccc1[N+](=O)[O-] | inactive | inactive | inactive | inactive | inactive | inactive | inactive | inactive | inactive | –
14 | O=C(O)c1cccc(Cl)c1Cl | inactive | inactive | inactive | inactive | inactive | inactive | inactive | inactive | inactive | –
15 | Cc1cccc2cccnc12 | inactive | inactive | inactive | inactive | inactive | – | inactive | inactive | inactive | -0.137
16 | Nc1ccccc1[N+](=O)[O-] | inactive | inactive | inactive | inactive | inactive | – | inactive | inactive | inactive | -0.598
17 | CC(C)(C)OC=O | inactive | inactive | inactive | inactive | inactive | inactive | inactive | inactive | inactive | –
18 | COC(=O)CC#N | inactive | inactive | inactive | inactive | inactive | inactive | inactive | inactive | inactive | –
19 | CSCCC=O | inactive | inactive | inactive | inactive | inactive | inactive | inactive | inactive | inactive | –
20 | O=C1OC(=O)c2c(Br)c(Br)c(Br)c(Br)c21 | inactive | inactive | inactive | inactive | inactive | inactive | inactive | inactive | inactive | –

Row | SMILES | Potency [1] | Potency [2] | Potency [3] | Potency [4] | Potency [5] | outcome [6] | outcome [7] | outcome [8] | outcome [9] | caspase-3 activation [10] [%]
21 | CCC1CO1 (configuration not stated) | inactive | inactive | inactive | inactive | – | inactive | inactive | inactive | inactive | 1.29
22 | CNC(=O)c1ccccc1 | inactive | inactive | inactive | inactive | – | inactive | inactive | inactive | inactive | 0.307
23 | Cc1cccc(C(=O)O)c1 | inactive | inactive | – | inactive | inactive | inactive | inactive | inactive | inactive | -6.77
24 | C=C(C)C(=O)OC | inactive | inactive | inactive | inactive | – | inactive | inactive | inactive | inactive | 1.74
25 | Cc1ccc(C#N)cc1 | inactive | inactive | inactive | inactive | – | inactive | inactive | inactive | inactive | 0.554
26 | O=[N+]([O-])c1ccc(CCO)cc1 | inactive | inactive | inactive | inactive | – | inactive | inactive | inactive | inactive | -1.91
27 | CCCCCCCN | inactive | inactive | inactive | inactive | – | – | inactive | inactive | – | -1.01
28 | Cc1ccc2nc(-c3ccc(N)cc3)sc2c1S(=O)(=O)O | inactive | inactive | inactive | inactive | inactive | inactive | – | inactive | inactive | –
29 | CCOc1cccc(N)c1 | inactive | inactive | inactive | inactive | – | – | inactive | inactive | inactive | -1.1
30 | C=C(C)OC(C)=O | inactive | inactive | inactive | inactive | – | inactive | inactive | inactive | inactive | -0.77
31 | Cc1cc(C2(c3cc(C)c(O)cc3C)OS(=O)(=O)c3ccccc32)c(C)cc1O | inactive | inactive | inactive | inactive | – | inactive | inactive | inactive | inactive | 2.78
32 | CC/C=C/C#N | inactive | inactive | inactive | inactive | inactive | inactive | – | inactive | inactive | –
33 | C=C(C)C1CC=C(C)C(OC(C)=O)C1 (configuration not stated) | inactive | inactive | inactive | inactive | inactive | inactive | – | inactive | inactive | –
34 | CC(N)CN (configuration not stated) | inactive | inactive | inactive | inactive | – | inactive | inactive | inactive | inactive | 2.43
35 | Nc1cc([N+](=O)[O-])ccc1C(=O)O | inactive | inactive | inactive | inactive | – | – | inactive | inactive | inactive | -2.73
36 | Nc1ccccc1S(=O)(=O)O | inactive | inactive | inactive | inactive | – | inactive | inactive | inactive | inactive | 1.01
37 | NC(=O)c1cccc([N+](=O)[O-])c1 | inactive | inactive | inactive | inactive | – | inactive | inactive | inactive | inactive | -0.315
38 | Clc1ccc(Cl)c(Cl)c1Cl | inactive | inactive | inactive | inactive | – | inactive | inactive | inactive | inactive | -1.65
39 | CCN(C(=O)N(CC)c1ccccc1)c1ccccc1 | inactive | inactive | inactive | inactive | inactive | – | inactive | inactive | inactive | –
40 | Cc1cc(C)c(N)cc1C | inactive | inactive | inactive | inactive | – | inactive | inactive | inactive | – | -1.78

Row | SMILES | Potency [1] | Potency [2] | Potency [3] | Potency [4] | Potency [5] | outcome [6] | outcome [7] | outcome [8] | outcome [9] | caspase-3 activation [10] [%]
41 | CCOCCOCC | inactive | inactive | inactive | inactive | – | inactive | inactive | inactive | inactive | 1.67
42 | OCCO | inactive | inactive | inactive | inactive | inactive | inactive | – | inactive | inactive | –
43 | O=[N+]([O-])c1ccc(Cl)cc1Cl | inactive | inactive | inactive | inactive | – | inactive | inactive | inactive | inactive | –
44 | OC1CCCC1 | inactive | inactive | inactive | inactive | – | inactive | inactive | inactive | – | 0.809
45 | C=Cc1ccc(C=C)cc1 | inactive | inactive | inactive | inactive | – | inactive | inactive | inactive | – | -0.456
46 | O=C(O)c1cc(Cl)cc(Cl)c1 | inactive | inactive | inactive | inactive | inactive | inactive | – | inactive | inactive | –
47 | CC(=O)OC(C)C | inactive | inactive | inactive | inactive | – | inactive | inactive | inactive | inactive | -0.432
48 | CC(C)Nc1ccccc1 | inactive | inactive | inactive | inactive | – | inactive | inactive | inactive | inactive | 2.39
49 | CC1=C(/C=C/C(C)=C/C=C/C(C)=C\C=O)C(C)(C)CCC1 | 12.6 µM (active) | 20 µM (active) | 12.6 µM (active) | 12.6 µM (active) | 63.1 µM (active) | – | – | – | inactive | –
50 | O=C1C=CCCC1 | inactive | inactive | inactive | inactive | – | inactive | inactive | inactive | inactive | -0.0925
51 | NC(N)=S | inactive | inactive | – | inactive | inactive | inactive | inactive | inactive | inactive | 0.321
52 | CC(=O)Nc1ccc(C)cc1 | inactive | inactive | inactive | inactive | – | inactive | – | inactive | inactive | –
53 | CCCOCC(C)OCC(C)O (configuration not stated) | inactive | inactive | inactive | inactive | – | inactive | inactive | inactive | – | -2.41
54 | O=C1OC(=O)c2cc([N+](=O)[O-])ccc21 | inactive | inactive | inactive | inactive | – | inactive | inactive | inactive | inactive | -2.27
55 | Cc1cccc(C)c1O | inactive | inactive | inactive | inactive | – | inactive | inactive | inactive | inactive | -0.87
56 | CC(C)(O)CCC(C)(C)O | inactive | inactive | inactive | inactive | – | inactive | inactive | inactive | inactive | 0.189
57 | O=[N+]([O-])c1cc(C(F)(F)F)ccc1Cl | inactive | inactive | inactive | inactive | – | inactive | inactive | inactive | inactive | 0.364
58 | CCCCC/C=C/C=C/C=O | inactive | inactive | inactive | inactive | – | inactive | inactive | inactive | inactive | –
59 | CCOc1cc(OCC)c(C(C)=O)cc1OCC | inactive | inactive | inactive | inactive | inactive | – | inactive | inactive | inactive | –
